Reference: the supplement of paper PMC6522484
± gives the standard deviation of the averaged measurements.

These molecules were tested on SW480 (assay: TCF/Wnt firefly luciferase reporter signal relative to plate median (fraction of plate median); higher = higher Wnt reporter signal). Conditions: 5 µM; treatment time 24 h; reporter: 7TFP.
Procedure, shortened: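 Library compounds, at a final 5 µM, stayed on reporter cells for 24 h. The cells were colorectal cancer lines stably transduced with lentiviral TCF/Wnt firefly luciferase reporters, seeded in 384-well plates 24 h before dosing. Firefly luciferase or CellTiterGlo luminescence from parallel plates was normalised to the plate median in webcellHTS2 (additive, no log transformation), and two independent replicates were averaged.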

| Compound | TCF/Wnt firefly luciferase reporter signal |
| --- | --- |
| O=[N+]([O-])c1ccc(O)c([N+](=O)[O-])c1 | 1.03 ± 0.035 |
| Oc1ccc(Cl)cc1 | 1.115 ± 0.0071 |
| [N-]=[N+]=CC(=O)OC[C@H](N)C(=O)O | 0.989 ± 0.044 |
| CC(=O)[C@H]1CC[C@H]2[C@@H]3CC[C@H]4C[C@H](O)CC[C@]4(C)[C@H]3CC[C@]12C | 0.912 ± 0.059 |
| CN[C@@H]1C[C@H]2O[C@@](C)([C@@H]1OC)n1c3ccccc3c3c4c(c5c6ccccc6n2c5c31)C(=O)NC4 [Staurosporine] | 0.965 ± 0.045 |
| OCC(O)Cc1ccc2c(c1)OCO2 (stereo not given) | 0.985 ± 0.036 |
| CN1CCc2cc3c(cc2C1O)OCO3 (stereo not given) | 0.942 ± 0.064 |
| COS(C)(=O)=O | 0.958 ± 0.074 |
| Oc1cc(Cl)ccc1Oc1ccc(Cl)cc1Cl | 0.893 ± 0.021 |
| CCC(N)C(O)c1ccc(O)c(O)c1 (stereo not given) | 1.08 ± 0.071 |
| CC1=C(O)C(=O)C=C2C1=CC=C1[C@@]2(C)CC[C@@]2(C)[C@@H]3C[C@](C)(C(=O)O)CC[C@]3(C)CC[C@]12C | 0.787 ± 0.12 |
| O=[N+]([O-])O[C@@H]1CO[C@H]2[C@@H]1OC[C@@H]2O | 0.915 ± 0.12 |
| CN[C@@H]1[C@@H](O)[C@@H](O[C@@H]2[C@@H](O)[C@H](O[C@H]3O[C@H](CN)CC[C@H]3N)[C@@H](N)C[C@H]2N)OC[C@]1(C)O.CN[C@@H]1[C@@H](O)[C@@H](O[C@@H]2[C@@H](O)[C@H](O[C@H]3O[C@H]([C@@H](C)N)CC[C@H]3N)[C@@H](N)C[C@H]2N)OC[C@]1(C)O.CN[C@@H]1[C@@H](O)[C@@H](O[C@@H]2[C@@H](O)[C@H](O[C@H]3O[C@H]([C@@H](C)NC)CC[C@H]3N)[C@@H](N)C[C@H]2N)OC[C@]1(C)O | 1.04 ± 0.069 |
| O=c1ccc2c(O)c3ccoc3cc2o1 | 0.886 ± 0.034 |
| C[C@H]1O[C@@H](O[C@H]2[C@@H](O)C[C@H](O[C@H]3[C@@H](O)C[C@H](O[C@H]4CC[C@@]5(C)[C@H](CC[C@@H]6[C@@H]5CC[C@]5(C)[C@@H](C7=CC(=O)OC7)[C@@H](O)C[C@]65O)C4)O[C@@H]3C)O[C@@H]2C)C[C@H](O)[C@@H]1O | 0.685 ± 0.25 |
| C[C@H]1CC[C@]2(NC1)O[C@H]1C[C@H]3[C@@H]4CC[C@H]5C[C@@H](O)CC[C@]5(C)[C@H]4CC[C@]3(C)[C@H]1[C@@H]2C | 1.09 ± 0.057 |
| COC(=O)NC(=S)Nc1ccccc1NC(=S)NC(=O)OC | 1.02 ± 0.31 |
| CCCC(=O)O[C@@H]1[C@@H](C)[C@@]2(O)[C@@H](C=C(CO)C[C@]3(O)C(=O)C(C)=C[C@@H]23)[C@@H]2C(C)(C)[C@]12OC(=O)CCC | 0.984 ± 0.0085 |
| C[C@H](N)[C@H](O)c1ccc(O)c(O)c1 | 0.9685 ± 0.0078 |
| CCOC(=O)C1C(C=C(C)C)C1(C)C (stereo not given) | 1.02 ± 0.035 |
| CCCC(C)C1(CC)C(=O)NC(=O)NC1=O (stereo not given) | 0.933 ± 0.11 |
| CN1[C@@H]2C[C@@H](OC(=O)[C@H](CO)c3ccccc3)C[C@H]1[C@@H]1O[C@@H]12 | 1.035 ± 0.0071 |
| COc1cc2occc2c2oc(=O)ccc12 | 0.818 ± 0.11 |
| CN(C)C(=O)Oc1cc(OC(=O)N(C)C)cc(C(O)CNC(C)(C)C)c1 (stereo not given) | 1.045 ± 0.0071 |
| O=C(O)CC[N+](=O)[O-] [BOVINOCIDIN (3-nitropropionic acid)] | 1.05 ± 0.1 |
| CC(C)=CCCC1(C)C=Cc2c(O)c3c(c(CC=C(C)C)c2O1)OC12C(=CC4CC1C(C)(C)OC2(C/C=C(/C)C(=O)O)C4O)C3=O (stereo not given) | 0.921 ± 0.054 |
| O=C(O)CCC1NCC2CC1CN1CCCCC21 (stereo not given) | 1.11 ± 0.078 |
| CC(=O)Oc1c2c(c(CC=C(C)C)c3c1C(=O)C1=C[C@@H]4CC5C(C)(C)OC(C/C=C(\C)C(=O)O)(C4=O)[C@@]15O3)OC(C)(CCC=C(C)C)C=C2 (stereo not given in full) | 0.814 ± 0.26 |
| NCCCNCCSP(=O)(O)O | 1.05 ± 0.035 |

These molecules were tested on DLD1 (assay: TCF/Wnt firefly luciferase reporter signal relative to plate median (fraction of plate median); higher = higher Wnt reporter signal). Conditions: 10 µM; treatment time 24 h; reporter: 7TFP.
Procedure, shortened: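 Values are the mean of two independent replicates of luminescence normalised to the plate median with webcellHTS2, using the additive method without log transformation. They come from colorectal cancer cell lines stably transduced with lentiviral TCF/Wnt firefly luciferase reporters (7TFP or TCF4/Wnt), seeded in 384-well plates. After 24 h the cells got kinase inhibitor library compounds at a final 10 µM for 24 h, and parallel plates were read for firefly luciferase or CellTiterGlo on a Tecan F500.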

| Compound | TCF/Wnt firefly luciferase reporter signal |
| --- | --- |
| CN[C@@H]1C[C@H]2O[C@@](C)([C@@H]1OC)n1c3ccccc3c3c4c(c5c6ccccc6n2c5c31)C(=O)NC4 [Staurosporine] | 0.204 ± 0.069 |
| Cc1ccccc1-n1c(Cn2ncc3c(N)ncnc32)nc2cccc(C)c2c1=O | 1.11 ± 0.13 |
| O=c1[nH]c2ccc(Cl)cc2c(N[C@@H]2CN3CCC2CC3)c1-c1nc2ccccc2[nH]1 | 2.27 ± 0.078 |
| Cc1ccccc1-n1c(Cn2cnc3c(N)ncnc32)nc2cccc(C)c2c1=O | 1.02 ± 0.021 |
| COC[C@H]1OC(=O)c2coc3c2[C@@]1(C)C1=C(C3=O)[C@@H]2CCC(=O)[C@@]2(C)C[C@H]1OC(C)=O [Wortmannin] | 0.662 ± 0.033 |
| CC(C)(C)c1cc(C=C(C#N)C#N)cc(Br)c1O | 1.2 ± 0.092 |
| CCN1CCN(C(=O)Cc2ccc(Nc3ncc(F)c(Nc4ccc(C(=O)Nc5ccccc5Cl)cc4)n3)cc2)CC1 [Aurora A Inhibitor I] | 1.16 ± 0.057 |
| Cn1cc(C2=C(c3cn(C4CCN(Cc5ccccn5)CC4)c4ccccc34)C(=O)NC2=O)c2ccccc21 | 1.98 ± 0.86 |

Same assay, conditions: 10 µM; treatment time 24 h; reporter: TCF4/Wnt

| Compound | TCF/Wnt firefly luciferase reporter signal |
| --- | --- |
| CN[C@@H]1C[C@H]2O[C@@](C)([C@@H]1OC)n1c3ccccc3c3c4c(c5c6ccccc6n2c5c31)C(=O)NC4 [Staurosporine] | 0.2 ± 0.04 |
| Cc1ccccc1-n1c(Cn2ncc3c(N)ncnc32)nc2cccc(C)c2c1=O | 0.77 ± 0.022 |
| O=c1[nH]c2ccc(Cl)cc2c(N[C@@H]2CN3CCC2CC3)c1-c1nc2ccccc2[nH]1 | 2.27 ± 0.18 |
| Cc1ccccc1-n1c(Cn2cnc3c(N)ncnc32)nc2cccc(C)c2c1=O | 0.941 ± 0.027 |
| COC[C@H]1OC(=O)c2coc3c2[C@@]1(C)C1=C(C3=O)[C@@H]2CCC(=O)[C@@]2(C)C[C@H]1OC(C)=O [Wortmannin] | 0.821 ± 0.059 |
| CC(C)(C)c1cc(C=C(C#N)C#N)cc(Br)c1O | 1.07 ± 0.18 |
| CCN1CCN(C(=O)Cc2ccc(Nc3ncc(F)c(Nc4ccc(C(=O)Nc5ccccc5Cl)cc4)n3)cc2)CC1 [Aurora A Inhibitor I] | 1.16 ± 0.028 |
| Cn1cc(C2=C(c3cn(C4CCN(Cc5ccccn5)CC4)c4ccccc34)C(=O)NC2=O)c2ccccc21 | 1.38 ± 0.18 |
